{
  "source": "paper PMC7862700",
  "about": "“An all-to-all approach to the identification of sequence-specific readers for epigenetic DNA modifications on cytosine”",
  "experiment_in_all_cases": "DAPPL (digital affinity profiling via proximity ligation, sequencing); 10 mM Tris-HCl pH 7.5, 50 mM NaCl, 1 mM DTT, 4% glycerol, room temperature, 30 min; GST-TFs on glutathione beads, 16-mer random dsDNA library, 0.1% formaldehyde crosslink after washing; high values mean tight binding",
  "key": {"[1]": {"target": "T1, FEV (Homo sapiens, UniProt Q99581 1-238)", "T1 sequence": "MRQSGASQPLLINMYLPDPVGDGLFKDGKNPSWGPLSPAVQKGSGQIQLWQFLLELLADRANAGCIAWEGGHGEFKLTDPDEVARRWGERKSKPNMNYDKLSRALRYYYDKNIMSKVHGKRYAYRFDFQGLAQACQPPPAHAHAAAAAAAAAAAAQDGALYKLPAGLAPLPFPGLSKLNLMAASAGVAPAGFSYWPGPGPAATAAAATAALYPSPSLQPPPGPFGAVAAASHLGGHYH", "conditions": "protein: recombinant; tags: N-terminal GST; dsDNA, one strand shown", "method_in_brief": "(§1)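 Sequencing on an Illumina NextSeq500 followed washing, crosslinking with 0.1% formaldehyde, proximity ligation (BsaI/T4 ligase, 1 h, 37 °C) and PCR amplification of pools that had been incubated for 30 min at room temperature with 200 nmole of a random double-stranded 16-mer DNA library in Tris/NaCl/DTT/glycerol buffer. Each pool held DNA-barcoded human transcription factors, expressed in yeast as GST fusions and captured on glutathione beads, plus a tag-only sample. Binding signal is a hexamer's read frequency for a factor divided by its frequency in the tag-only sample.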"}, "[2]": {"target": "ETV5 (Homo sapiens, UniProt P41161 1-510)", "sequence (P41161 whole entry)": "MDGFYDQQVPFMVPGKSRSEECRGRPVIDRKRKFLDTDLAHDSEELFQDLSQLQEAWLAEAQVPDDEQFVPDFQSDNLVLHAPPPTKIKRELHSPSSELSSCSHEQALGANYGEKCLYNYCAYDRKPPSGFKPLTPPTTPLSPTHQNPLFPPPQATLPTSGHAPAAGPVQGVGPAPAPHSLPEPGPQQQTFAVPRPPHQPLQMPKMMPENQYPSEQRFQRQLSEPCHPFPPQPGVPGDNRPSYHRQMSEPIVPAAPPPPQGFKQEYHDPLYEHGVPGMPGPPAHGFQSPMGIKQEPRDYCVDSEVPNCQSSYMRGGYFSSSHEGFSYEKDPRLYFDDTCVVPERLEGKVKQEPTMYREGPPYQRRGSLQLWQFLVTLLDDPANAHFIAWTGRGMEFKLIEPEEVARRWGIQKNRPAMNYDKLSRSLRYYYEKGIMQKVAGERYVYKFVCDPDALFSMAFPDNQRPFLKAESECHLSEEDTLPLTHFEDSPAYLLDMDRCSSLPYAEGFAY", "conditions": "protein: recombinant; tags: N-terminal GST; dsDNA, one strand shown", "method_in_brief": "as §1"}, "[3]": {"target": "HSF1 (Homo sapiens, UniProt Q00613 1-529)", "sequence (Q00613 whole entry)": "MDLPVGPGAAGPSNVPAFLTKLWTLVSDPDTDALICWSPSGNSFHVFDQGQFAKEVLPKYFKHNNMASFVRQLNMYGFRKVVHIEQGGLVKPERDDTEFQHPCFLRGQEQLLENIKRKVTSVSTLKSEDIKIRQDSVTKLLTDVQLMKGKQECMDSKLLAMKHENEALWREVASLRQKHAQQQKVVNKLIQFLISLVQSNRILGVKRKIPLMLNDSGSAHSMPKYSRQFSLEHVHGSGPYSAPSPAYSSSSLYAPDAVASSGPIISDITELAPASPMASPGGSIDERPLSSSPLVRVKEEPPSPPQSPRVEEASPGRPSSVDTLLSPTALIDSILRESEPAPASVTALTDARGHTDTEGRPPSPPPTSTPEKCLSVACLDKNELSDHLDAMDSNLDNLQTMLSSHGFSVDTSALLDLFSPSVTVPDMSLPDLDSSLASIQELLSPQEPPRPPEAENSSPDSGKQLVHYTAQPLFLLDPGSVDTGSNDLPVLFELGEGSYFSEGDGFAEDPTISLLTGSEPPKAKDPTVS", "conditions": "protein: recombinant; tags: N-terminal GST; chain copies: 3; dsDNA, one strand shown", "method_in_brief": "as §1"}, "[4]": {"target": "T2, SPIC (Homo sapiens, UniProt Q8N5J4 1-248)", "T2 sequence": "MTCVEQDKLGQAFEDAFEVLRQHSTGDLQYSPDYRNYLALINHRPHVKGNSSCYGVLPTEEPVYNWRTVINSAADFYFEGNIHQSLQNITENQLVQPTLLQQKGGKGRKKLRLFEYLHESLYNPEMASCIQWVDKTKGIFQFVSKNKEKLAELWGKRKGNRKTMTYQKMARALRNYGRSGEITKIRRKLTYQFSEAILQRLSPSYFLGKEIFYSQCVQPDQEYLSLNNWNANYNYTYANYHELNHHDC", "conditions": "protein: recombinant; tags: N-terminal GST; dsDNA, one strand shown", "method_in_brief": "as §1"}, "[5]": {"target": "ELF4 (Homo sapiens, UniProt Q99607 1-663)", "sequence (Q99607 whole entry)": "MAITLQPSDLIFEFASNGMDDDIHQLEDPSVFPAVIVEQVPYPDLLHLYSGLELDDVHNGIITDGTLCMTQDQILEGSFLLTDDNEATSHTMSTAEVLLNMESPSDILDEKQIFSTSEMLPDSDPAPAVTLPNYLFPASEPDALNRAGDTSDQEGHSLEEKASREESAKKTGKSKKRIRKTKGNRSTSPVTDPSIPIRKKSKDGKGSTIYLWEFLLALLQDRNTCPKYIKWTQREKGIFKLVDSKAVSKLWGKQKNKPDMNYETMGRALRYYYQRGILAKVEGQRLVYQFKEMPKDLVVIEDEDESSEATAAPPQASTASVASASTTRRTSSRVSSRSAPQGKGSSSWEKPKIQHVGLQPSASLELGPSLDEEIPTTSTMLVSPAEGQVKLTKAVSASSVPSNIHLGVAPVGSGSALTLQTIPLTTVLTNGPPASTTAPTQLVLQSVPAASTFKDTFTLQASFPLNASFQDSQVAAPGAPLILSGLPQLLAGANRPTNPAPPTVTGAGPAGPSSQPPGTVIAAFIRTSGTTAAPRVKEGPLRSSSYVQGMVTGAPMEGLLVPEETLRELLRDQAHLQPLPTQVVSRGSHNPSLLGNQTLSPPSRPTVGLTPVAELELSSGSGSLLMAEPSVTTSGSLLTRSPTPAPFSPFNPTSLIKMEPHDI", "conditions": "protein: recombinant; tags: N-terminal GST; dsDNA, one strand shown", "method_in_brief": "as §1"}, "[6]": {"target": "T3, ELK4 (Homo sapiens, UniProt P28324-2 1-405)", "T3 sequence": "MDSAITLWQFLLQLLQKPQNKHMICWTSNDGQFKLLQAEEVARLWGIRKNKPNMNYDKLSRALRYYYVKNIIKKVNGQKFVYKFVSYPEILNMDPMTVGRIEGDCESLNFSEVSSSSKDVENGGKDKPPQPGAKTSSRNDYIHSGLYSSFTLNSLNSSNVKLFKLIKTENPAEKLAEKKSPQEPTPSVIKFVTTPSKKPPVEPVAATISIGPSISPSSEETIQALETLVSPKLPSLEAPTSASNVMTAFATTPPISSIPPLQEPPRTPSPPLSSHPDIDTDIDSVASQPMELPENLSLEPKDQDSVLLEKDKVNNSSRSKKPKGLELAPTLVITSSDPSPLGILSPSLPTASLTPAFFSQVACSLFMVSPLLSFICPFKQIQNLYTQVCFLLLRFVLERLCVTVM", "conditions": "protein: recombinant; tags: N-terminal GST; dsDNA, one strand shown", "method_in_brief": "as §1"}, "[7]": {"target": "T4, ETV2 (Homo sapiens, UniProt O00321 1-342)", "T4 sequence": "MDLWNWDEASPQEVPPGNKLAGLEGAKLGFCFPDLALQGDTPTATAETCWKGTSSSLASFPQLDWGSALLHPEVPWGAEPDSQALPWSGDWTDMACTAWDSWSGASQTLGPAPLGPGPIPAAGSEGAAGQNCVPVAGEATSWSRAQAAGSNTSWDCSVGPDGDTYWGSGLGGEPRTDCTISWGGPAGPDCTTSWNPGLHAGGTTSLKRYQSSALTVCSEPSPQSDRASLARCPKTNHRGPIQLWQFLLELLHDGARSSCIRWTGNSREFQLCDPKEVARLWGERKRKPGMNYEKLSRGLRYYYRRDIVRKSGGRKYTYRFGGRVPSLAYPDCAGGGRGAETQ", "conditions": "protein: recombinant; tags: N-terminal GST; dsDNA, one strand shown", "method_in_brief": "as §1"}, "[8]": {"target": "T5, ELF3 (Homo sapiens, UniProt P78545 1-371)", "T5 sequence": "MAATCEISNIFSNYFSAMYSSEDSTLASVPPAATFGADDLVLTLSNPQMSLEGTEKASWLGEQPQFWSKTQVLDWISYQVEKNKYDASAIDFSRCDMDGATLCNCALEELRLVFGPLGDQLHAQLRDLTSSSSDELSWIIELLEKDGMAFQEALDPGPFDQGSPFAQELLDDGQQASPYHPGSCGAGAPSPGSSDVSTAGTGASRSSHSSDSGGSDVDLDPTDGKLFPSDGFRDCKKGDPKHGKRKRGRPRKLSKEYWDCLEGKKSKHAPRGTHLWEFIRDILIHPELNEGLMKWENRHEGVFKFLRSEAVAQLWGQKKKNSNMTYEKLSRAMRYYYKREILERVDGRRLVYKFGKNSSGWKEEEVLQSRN", "conditions": "protein: recombinant; tags: N-terminal GST; dsDNA, one strand shown", "method_in_brief": "as §1"}, "[9]": {"target": "CRX (Homo sapiens, UniProt O43186 1-299)", "sequence (O43186 whole entry)": "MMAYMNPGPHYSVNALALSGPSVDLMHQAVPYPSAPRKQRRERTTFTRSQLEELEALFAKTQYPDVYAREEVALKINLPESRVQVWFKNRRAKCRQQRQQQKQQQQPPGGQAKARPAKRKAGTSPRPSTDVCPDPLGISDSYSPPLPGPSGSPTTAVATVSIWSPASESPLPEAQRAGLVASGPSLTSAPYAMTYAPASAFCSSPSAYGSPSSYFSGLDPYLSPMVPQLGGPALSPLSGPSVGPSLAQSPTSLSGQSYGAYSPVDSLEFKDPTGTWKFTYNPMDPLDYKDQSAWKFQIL", "conditions": "protein: recombinant; tags: N-terminal GST; dsDNA, one strand shown", "method_in_brief": "as §1"}},
  "data": [
    {"sequence": "TTGATA", "values": [
      {"measurement": "binding signal", "setting": "[1]", "result": "1.13 fold enrichment (6-mer frequency, TF over GST control)"},
      {"measurement": "binding signal", "setting": "[2]", "result": "1.15 fold enrichment (6-mer frequency, TF over GST control)"},
      {"measurement": "binding signal", "setting": "[3]", "result": "1.19 fold enrichment (6-mer frequency, TF over GST control)"},
      {"measurement": "binding signal", "setting": "[4]", "result": "1.36 fold enrichment (6-mer frequency, TF over GST control)"},
      {"measurement": "binding signal", "setting": "[5]", "result": "1.29 fold enrichment (6-mer frequency, TF over GST control)"},
      {"measurement": "binding signal", "setting": "[6]", "result": "1.42 fold enrichment (6-mer frequency, TF over GST control)"},
      {"measurement": "binding signal", "setting": "[7]", "result": "1.23 fold enrichment (6-mer frequency, TF over GST control)"},
      {"measurement": "binding signal", "setting": "[8]", "result": "1.03 fold enrichment (6-mer frequency, TF over GST control)"},
      {"measurement": "binding signal", "setting": "[9]", "result": "1.53 fold enrichment (6-mer frequency, TF over GST control)"}
    ]}
  ]
}
